Screening data as filed in PubChem BioAssay.
NS3h inh CB: blocks HCV NS3 helicase binding to DNA; NS3h Cy5-dT15 DNA binding, fluorescence polarization; inhibition, % at 100 µM; hit rate 1.6% among 16,000; AID 687043;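 active = inhibition above the average over every tested compound plus 3 SD, cut at about 40% in these data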
Cy5 interf NS3h: Cy5 fluorescence interference, HCV helicase counter-screen | Cy5-dT15 DNA with NS3h; actives lie on both sides; signal over control mean, under 1 quenches | fluorescence interference ratio at 100 µM | hit rate 6% among 16,000 | AID 720488;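 active = compound fluorescence over control fluorescence at most 0.8, a quencher, or at least a set upper limit, an enhancer; inactive = ratio between 0.8 and the set upper limit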
Numbers without * were called inactive. An excerpt weighted towards active compounds, which were near 6.9% of everything screened.

SMILES	NS3h inh CB	Cy5 interf NS3h
CC(=O)c1cccc(NC(=O)c2cnn3c(-c4ccccc4)cc(-c4ccccc4)nc23)c1	3	1.1
O=C1NC(=O)N(c2ccccc2F)C(=O)/C1=C/c1ccc(OCc2cccc(C(=O)O)c2)cc1	33	1.1
CCc1cc2c(C)c(CC)c(=O)oc2cc1OCC(C)=O	-4	1
Cc1ccc(NS(=O)(=O)c2cccc3c2C(=O)c2ccccc2C3=O)cc1C	6	1
Cn1ccnc1SCC(=O)Nc1cccc(C(F)(F)F)c1	10	0.76*
CCc1cc(C)cc(OCCOc2cccc(/C=C3/SC(=S)N(C)C3=O)c2)c1	9	0.99
O=C1NC(=S)N(c2ccccc2)C(=O)/C1=C/c1ccc(O)c(Cl)c1	10	1.2*
O=C(c1ccc(Br)cc1)N1CCN(c2ccc(Cl)cc2[N+](=O)[O-])CC1	6	1
Cc1ccc(S(=O)(=O)Nc2ccccc2-c2ccccc2)cc1[N+](=O)[O-]	9	1.1
COc1ccc2c(c1)OCC/C2=N/OC(=O)c1cc(OC)c(OC)c(OC)c1	11	1.2*
O=C1NC(=S)N/C1=C\c1ccccc1OCc1ccc([N+](=O)[O-])cc1	-5	0.67*
CC(=C(C#N)C#N)c1ccc2c(c1)OCO2	9	0.74*
COc1ccc(N(CC(=O)NCC2CCCO2)S(=O)(=O)c2ccc(OC)c(OC)c2)cc1 (stereo not given)	3	1
CCCC(=O)Nc1ccc(N2CCOCC2)cc1	3	0.74*
COc1ccc(S(=O)(=O)N2CCN(C(=O)c3cccs3)CC2)cc1	0	0.69*
CN1CCN(c2ccc(/C=C3\NC(=S)NC3=O)cc2[N+](=O)[O-])CC1	1	0.61*
O=C(O)c1cn(-c2ccccc2)nc1-c1ccc(-c2ccccc2)cc1	6	1
O=c1c2cc3c(=O)n(-c4ccc(S)cc4)c(=O)c3cc2c(=O)n1-c1ccc(S)cc1	4	0.7*
CC(/C=C1\SC(=S)N(c2cccc(Br)c2)C1=O)=C\c1ccccc1	12	1.1
CC1CC(=O)NN=C1c1ccc(Cl)c([N+](=O)[O-])c1 (stereo not given)	5	1.1
O=c1oc2cc(OC/C=C/c3ccccc3)ccc2cc1-c1ccccn1	10	0.97
CN1C(=O)/C(=C/c2c(Cl)cccc2Cl)SC1=S	-8	0.96
CCN(CC)CCN1C(=O)C(O)=C(C(=O)/C=C/c2ccccc2)C1c1ccc(Br)cc1 (stereo not given)	8	1.1
COc1cc(/C=C2/C(=O)NN(c3ccc(Cl)cc3)C2=O)cc(Br)c1O	-1	0.77*
O=C(Nc1cccnc1)c1cccc(Cl)c1Cl	13	0.72*
SMILES	NS3h inh CB	Cy5 interf NS3h
CCN(CC)c1ccc(-n2c(O)c(C=C3C=Nc4ccccc43)sc2=S)cc1	20	1.1
O=C(NCc1ccco1)c1cc2nc(-c3ccccc3)cc(C(F)(F)F)n2n1	1	1.1
CCOc1cc(/C=C2/SC(=S)N(Cc3ccccc3)C2=O)ccc1OC(=O)c1cccc([N+](=O)[O-])c1	15	0.99
O=C(Nc1nc(-c2ccccc2)c(-c2ccccc2)s1)c1ccccc1F	14	1
COc1ccc(CC(=O)O/N=C(/N)c2cccnc2)cc1OC	0	1.1
Nn1c(Nc2ccccc2)nc2ccccc21	-1	1
Cc1ccc(N2C(=O)c3ccc(C(=O)Nc4ccc(O)cc4)cc3C2=O)cc1C	-6	1
CCn1c2ccccc2c2cc(CN3CCN(Cc4ccc([N+](=O)[O-])cc4)CC3)ccc21	-7	0.89
CSc1ccc(S(=O)(=O)N(CC(=O)Nc2ccc(C)cc2)c2ccc(C)cc2)cc1	22	0.68*
COc1ccc(N(CC(=O)Nc2ccccc2Br)S(C)(=O)=O)c(OC)c1	7	0.98
O=c1c2c(nc3cc(-c4cccs4)[nH]n13)CCC2	6	1
Clc1ccc(-c2ccc(/C=N/n3cnnc3)o2)c(Cl)c1	-9	0.71*
Cc1oc2ccc(O)cc2c1-c1ccccc1	23	0.9
COc1ccccc1N1CCN(C(=O)CN(c2ccc(C)cc2)S(C)(=O)=O)CC1	4	1.1
COc1ccc(OC)c(NC(=S)NC(NC(=O)c2cc(OC)c(OC)c(OC)c2)C(Cl)(Cl)Cl)c1 (stereo not given)	5	1
CN1C(=O)C(=Cc2ccc(-c3ccc(Cl)c(C(=O)O)c3)o2)C(=O)N(C)C1=O	23	1.1
COc1cc(/C=C2\SC(=S)NC2=O)cc(Br)c1OC	2	0.97
N#CC1=C(N)SC(N)=C(C#N)C1c1cccc(Cl)c1	20	0.94
COc1ccc(NC(=O)CN(c2cccc([N+](=O)[O-])c2)S(=O)(=O)c2ccccc2)c(OC)c1	28	0.7*
O=C(Oc1cccc2ccccc12)c1ccco1	3	0.57*
C=CCc1cccc2cc(C(=O)NCCc3ccccc3)c(=O)oc12	18	0.91
CC(C)CSc1nnc(-c2ccc(Br)cc2)o1	12	0.83
CC(C)(C)NC(=O)c1cc2nc(-c3ccccc3)cc(C(F)(F)F)n2n1	1	0.57*
COc1ccc(OC)c(/C=C/C(=O)Nc2cccc(Br)c2)c1	4	1
CSc1ccc(S(=O)(=O)N(CC(=O)Nc2cccc(C)c2)c2ccc(C)cc2)cc1	22	0.7*
SMILES	NS3h inh CB	Cy5 interf NS3h
Cn1cccc1CN1CCN(Cc2cc(Br)ccc2O)CC1	-2	0.92
COC(=O)CNC(=O)Cc1ccccc1[N+](=O)[O-]	-3	0.98
O=C1/C(=C\c2ccc(-c3ccc([N+](=O)[O-])cc3Br)o2)SC(=S)N1Cc1ccccc1	29	0.97
O=C(O)c1ccc(-c2c(Cl)cc([N+](=O)[O-])cc2Cl)o1	-1	1.1
N#Cc1cc(N=Cc2cccc(C=Nc3ccc(N)c(C#N)c3)c2)ccc1N	7	1.2*
COc1ccc(/C=N\Nc2nc(C(F)(F)F)c(-c3ccc(F)cc3)s2)cc1OC	12	0.81
Cc1cccc(N2C(=O)C3CC=CCC3C2=O)n1 (stereo not given)	5	1.1
CC(C)CC(NC(c1ccccc1)(c1ccccc1)c1ccccc1)C(=O)O (stereo not given)	9	0.58*
O=[N+]([O-])c1ccc(-c2cn3c(n2)sc2ccccc23)cc1	2	0.65*
COCCCNC(=O)CN(c1ccccc1OC)S(=O)(=O)c1ccccc1	1	1.1
CC(=O)c1ccc(N2C(=O)c3c(Cl)c(Cl)c(Cl)c(Cl)c3C2=O)cc1	9	0.7*
Cc1cccc(N(CC(O)CN(Cc2ccccc2)Cc2ccccc2)S(=O)(=O)c2ccccc2)c1 (stereo not given)	21	0.7*
COc1ccc(/C=C2/C(C)=C(C#N)c3nc(N)c(C#N)c(C)c32)cc1Br	14	0.96
Cn1c(=O)c2c(nc(SCc3ccc([N+](=O)[O-])cc3)n2C)n(C)c1=O	11	1.1
CC(C)C(=O)Nc1ccc(N2CCOCC2)cc1	-2	1
CCOc1ccc(-n2nc3ccc(NC(=O)c4ccc(Cl)cc4)cc3n2)cc1	15	0.64*
CC/C(C)=N\Oc1nc(N)nc(N(C)C)n1	0	1
COc1ccc(OC)c(NC(=O)CN(c2ccccc2)S(=O)(=O)c2ccccc2[N+](=O)[O-])c1	12	0.75*
CC(=O)Nc1ccccc1NC(=O)c1ccc(Br)cc1	9	1.2*
COc1ccc(CN2CCN(S(C)(=O)=O)CC2)cc1OCc1ccccc1	5	1
CC(=O)N1C(=O)/C(=C/C(=O)c2ccccc2)c2ccccc21	9	0.79*
O=C1OC(c2ccccc2)=N/C1=C\c1cn(-c2ccccc2)nc1-c1cc2ccccc2oc1=O	7	1
COC(=O)c1cc(C(=O)Nc2nc3ccccc3s2)cc([N+](=O)[O-])c1	-6	0.53*
